The source made the active and inactive calls. Unless noted, the rule behind the calls is not given here.
Experiments:
[1] = tested on: XIP peptide (Xip251-270) binding; test: small-molecule binders of XIP peptide, primary screen, biochemical, small-molecule microarray, fluorescence 635/667 nm, 0.1 µg/mL protein (AID 1182); details: fluorescent protein binding, 635 nm, higher = more signal, called active from +8 up or from −8 down
XIP peptide (Xip251-270) = test: small-molecule binders of XIP peptide, primary screen, biochemical, small-molecule microarray, fluorescence 635/667 nm, 0.5 µg/mL protein (AID 1183); details: small-molecule microarray binding, fluorescence 635 nm; higher = more signal
[2] = Plasmodium falciparum growth inhibition, primary screen, strain 3D7, DAPI fluorescence, 100 nL (AID 1184);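 note: parasites grown inside human red blood cells in medium with human serum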; details: P. falciparum 3D7 growth, 3 d, higher = more signal
[3] = biological target: Homeobox protein Hox-A13 (Mus musculus) (UniProt Q62424); test: inhibitors of HoxA13-DNA binding, primary screen, biochemical, fluorescence polarization, labeled oligonucleotide (AID 1185); details: 15 min, higher = more signal, called active from +8 up or from −8 down
Homeobox protein Hox-A13 (Mus musculus), sequence (Q62424 whole entry, looked up): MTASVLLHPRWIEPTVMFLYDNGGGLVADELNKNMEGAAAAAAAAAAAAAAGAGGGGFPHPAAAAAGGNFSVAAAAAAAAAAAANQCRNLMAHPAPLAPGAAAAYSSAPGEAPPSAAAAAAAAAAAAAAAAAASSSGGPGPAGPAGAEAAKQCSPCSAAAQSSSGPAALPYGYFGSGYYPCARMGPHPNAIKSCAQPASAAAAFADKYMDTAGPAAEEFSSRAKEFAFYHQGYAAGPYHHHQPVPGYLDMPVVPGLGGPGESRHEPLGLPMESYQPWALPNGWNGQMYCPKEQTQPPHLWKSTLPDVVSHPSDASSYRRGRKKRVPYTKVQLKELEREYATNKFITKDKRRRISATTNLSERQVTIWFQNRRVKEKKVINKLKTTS

[4] = inhibitors of hydroxyurea-induced Chk1 phosphorylation, primary screen, imaging, HeLa, phospho-Chk1 antibody, percent positive cells (AID 1186); details: hydroxyurea-induced phospho-Chk1 immunofluorescence imaging, higher = more signal
[5] = inhibitors of hydroxyurea-induced Chk1 phosphorylation, primary screen, imaging, HeLa, phospho-Chk1 nuclear intensity (AID 1187); details: hydroxyurea-induced phospho-Chk1 immunofluorescence imaging, higher = more signal

SMILES	composite z-score [1]	composite z-score (XIP peptide (Xip251-270))	z-score [2]	z-score [3]	z-score [4]	z-score [5]
C=C(CCCC)/C(=C/C[C@@H](OC(=O)c1ccncc1)c1ccc(CO)o1)c1cc(C(=O)OC)ccc1OC	0.611 (inactive)	0.83	-0.519	-3.68 (inactive)	-0.762 (inactive)	-1.65 (inactive)
O=C1[C@H]2C=C(Br)[C@H](C[C@@H]2OCCOCCO)[C@@]12CO2	-0.0844 (inactive)	0.798	-0.334	-0.559 (inactive)	-0.051 (inactive)	-0.0596 (inactive)
[N-]=[N+]=NCc1ccccc1C[C@]1(C(=O)NCCN2CCOCC2)N=C(c2ccc(OCCCO)cc2)O[C@H]1c1ccccc1CN=[N+]=[N-]	3.06 (inactive)	0.578	-2.67	-2.59 (inactive)	-0.26 (inactive)	-0.787 (inactive)
C=CCC(OC(C)=O)[C@@H]1[C@@H](N(Cc2ccc(-c3ccccc3)cc2)C(=O)c2ccc(C)cc2)c2cc(OCCCO)ccc2N1C(=O)Cc1ccc(OC)cc1 (some centres undefined)	0.0129 (inactive)	0.703	-1.18	-0.664 (inactive)	-0.793 (inactive)	-0.677 (inactive)
O[C@@H](Cc1ccccc1)[C@@H](/C=C/c1ccccc1)NCc1ccccc1Br	-0.265 (inactive)	0.727	0.871	-0.419 (inactive)	-0.28 (inactive)	0.364 (inactive)
C=CCNC(=O)[C@H]1[C@@H]2C(=O)O[C@@H](c3ccccc3)[C@@H](c3ccccc3)N2[C@@H](c2ccc(OCCO)cc2)[C@]12C(=O)N(C(=O)OCCOC)c1ccc(C#CC3(O)CCCCCC3)cc12	0.404 (inactive)	0.735	-1.91	-0.675 (inactive)	-0.124 (inactive)	-0.0954 (inactive)
C=CCC(OC(C)=O)[C@@H]1[C@@H](N(Cc2cc3ccccc3o2)C(=O)c2ccc(C)cc2)c2cc(OCCCO)ccc2N1C(=O)c1ccc(-c2ccccc2)cc1 (some centres undefined)	-0.28 (inactive)	-0.294	-2.58	-0.468 (inactive)	-1.19 (inactive)	-1.05 (inactive)
CCN(CC)c1ccc(N2CC=CC34O[C@@H]5/C=C\CCCOC(=O)C5[C@H]3C(=O)N(CCCO)[C@@H]4C2=O)cc1 (some centres undefined)	0.828 (inactive)	0.828	0.404	-6.09 (inactive)	-0.343 (inactive)	0.121 (inactive)
COc1cc(NN2C(C(O)c3ccccc3)C=CC3C(=O)N(c4ccccc4)C(=O)C32)cc(OC)c1OC (centres undefined)	0.396 (inactive)	0.774	-0.634	-4.58 (inactive)	0.124 (inactive)	-0.0995 (inactive)
CCOC(=O)C1=C[C@@H](C(C)(C)C)N(S(=O)(=O)c2ccc(C)cc2)[C@H]1c1ccc(Cl)c(Cl)c1	-0.0073 (inactive)	0.762	-1.96	-0.524 (inactive)	-0.0683 (inactive)	-0.633 (inactive)
COc1ccc([Si](C)(C)[C@@H]2[C@@H](CCn3cc([C@H](O)c4ccccc4)nn3)O[C@]3(C(=O)N(C)c4ccccc43)[C@H]2C)cc1	-0.558 (inactive)	0.679	-1.13	-6.22 (inactive)	0.131 (inactive)	-0.858 (inactive)
Cc1ccc(S[C@]2(C(=O)NCC(F)(F)F)CC(=O)N(C3Cc4ccccc4C3)[C@@H]2c2ccc(CO)cc2I)cc1	0.448 (inactive)	-0.273	0.178	-2.85 (inactive)	0.0501 (inactive)	0.637 (inactive)
O=C(NCC(O)CO)[C@@]1(Cc2ccccc2)COC(c2ccc(OCCCO)cc2)=N1 (some centres undefined)	-0.0623 (inactive)	0.464	0.945	-5.97 (inactive)	-0.036 (inactive)	0.238 (inactive)
O=C(NCC(O)CO)[C@@]1(Cc2ccccc2)N=C(c2ccc(OCCCO)cc2)O[C@H]1c1ccccc1 (some centres undefined)	0.502 (inactive)	0.801	-1.22	-4 (inactive)	-0.607 (inactive)	-0.29 (inactive)
Cc1ccc(F)cc1S(=O)(=O)N[C@@H]1CCN(Cc2ccc(C(F)(F)F)cc2)C1	0.0254 (inactive)	-0.496	-0.433	-5.99 (inactive)	-0.619 (inactive)	-0.441 (inactive)
COCCOC(=O)N1C(=O)[C@@]2(c3cc(C#Cc4ccc(OC)cc4)ccc31)[C@H](c1ccc(OCCO)cc1)N1[C@H](c3ccccc3)[C@H](c3ccccc3)OC(=O)[C@H]1[C@@H]2C(=O)N1CCc2cc(OC)c(OC)cc2C1	0.179 (inactive)	0.592	-1.85	3.38 (inactive)	-0.329 (inactive)	-0.456 (inactive)
CCCCCCCCCCC(O)C1C=CC2C(=O)N(c3ccccc3)C(=O)C2N1Nc1ccc([N+](=O)[O-])cc1 (centres undefined)	0.812 (inactive)	0.801	-0.338	-2.71 (inactive)	0.346 (inactive)	-0.444 (inactive)

SMILES	composite z-score [1]	composite z-score (XIP peptide (Xip251-270))	z-score [2]	z-score [3]	z-score [4]	z-score [5]
O=C(NCCN1CCOCC1)[C@@H]1c2ccccc2C(=O)N(Cc2cc(F)cc(C(F)(F)F)c2)[C@H]1c1ccc(CO)cc1	0.376 (inactive)	0.372	0.0111	-4.42 (inactive)	-0.189 (inactive)	-0.151 (inactive)
COC(=O)[C@@]1(Cc2ccc(F)cc2)[C@H]2c3cc(C(=O)N(C)C)n(Cc4ccccn4)c3C[C@H]2CN1C(=O)c1ccccc1	-0.0593 (inactive)	0.352	-0.393	-5.64 (inactive)	0.412 (inactive)	0.427 (inactive)
O=P(NCC1(CC2(c3ccccc3)CO2)CC1)(c1ccccc1)c1ccccc1 (centres undefined)	0.588 (inactive)	0.822	0.561	-3.26 (inactive)	-0.124 (inactive)	-0.208 (inactive)
C=C[C@H](OC)[C@@H](OC(=O)Nc1ccc(SC)cc1)c1ccc(OCCO)cc1	0.591 (inactive)	-0.0661	0.194	-5.62 (inactive)	0.259 (inactive)	0.654 (inactive)
C=CCC(OC(C)=O)[C@@H]1[C@@H](N(Cc2cc3ccccc3o2)C(=O)c2cccc3ccccc23)c2cc(OCCCO)ccc2N1C(=O)Cc1ccc2ccccc2c1 (some centres undefined)	-0.0088 (inactive)	-0.102	-1.73	-1.02 (inactive)	-0.394 (inactive)	0.15 (inactive)
CO[C@H]1O[C@H](CO)[C@@H](OC(=O)Nc2ccccc2-c2ccccc2)[C@H](OC(=O)Nc2ccccc2-c2ccccc2)[C@H]1OC(=O)Nc1ccccc1-c1ccccc1	0.0163 (inactive)	0.861	-1.06	-2.05 (inactive)	-0.0075 (inactive)	0.618 (inactive)
C=CC[C@@]1(C(=O)NCc2ccccc2)N=C(c2ccc(OCCCO)cc2)O[C@@H]1c1ccccc1CN=[N+]=[N-]	-0.0368 (inactive)	0.496	-2.28	-10.5 (active)	0.168 (inactive)	0.43 (inactive)
COc1ccc(C(=O)Nc2cccc(CN3C(=O)[C@@]4(O[C@@H](CCn5cc([C@H](O)c6ccccc6)nn5)[C@H]([Si](C)(C)c5ccc(OC)cc5)[C@H]4C)c4ccccc43)c2)cc1	0.0252 (inactive)	0.575	-2.31	0.472 (inactive)	-0.694 (inactive)	-1.14 (inactive)
Cc1ccccc1/C=C/C=O	0.958 (inactive)	0.532	-0.198	-0.848 (inactive)	0.133 (inactive)	0.0525 (inactive)
C=CCCN(CC#C[C@H]1Oc2ccccc2S(=O)(=O)N2CCC[C@@H]12)S(=O)(=O)c1ccc(C)cc1	-0.183 (inactive)	-0.0455	-1.53	-2.47 (inactive)	0.508 (inactive)	0.431 (inactive)
CN(C)CCCC[C@@H]1NC(=O)[C@H]2C[C@@H](C(=O)NCCCCCNC(=O)CS)[C@@H](c3ccc(O)cc3)N2C1=O	-0.276 (inactive)	0.903	-0.282	-2.09 (inactive)	0.358 (inactive)	0.155 (inactive)
O=C1O[C@H](c2ccccc2)[C@H](c2ccccc2)N2[C@H]1[C@@H](C(=O)NC[C@H](O)c1ccccc1)[C@]1(C(=O)Nc3ccc(C#CC4(O)CCCCCC4)cc31)[C@H]2c1ccccc1OCCO	-0.34 (inactive)	0.814	-2.04	-2.77 (inactive)	-0.0899 (inactive)	-0.0113 (inactive)
Cc1ccc(N2C(=O)c3ccccc3[C@@H](C(=O)NC(C)C)[C@@H]2c2ccc(CO)cc2)nc1	0.262 (inactive)	0.82	0.679	-1.68 (inactive)	0.364 (inactive)	0.43 (inactive)
CC1(C)C(=O)C(c2ccccc2)=C2CN3C(=O)N(CCc4ccccc4)C(=O)C3(Cc3ccccc3)C=C21 (centres undefined)	1.7 (inactive)	-0.119	-1.34	-0.335 (inactive)	-0.0628 (inactive)	0.121 (inactive)
C#C[C@H](O[Si](C#CCCCCCC)(C(C)C)C(C)C)c1ccccc1	0.0004 (inactive)	-0.113	-1.32	-1.2 (inactive)	-0.0616 (inactive)	-0.0839 (inactive)
CO[C@H]1O[C@H](CO)[C@@H](OC(=O)Nc2cccc(F)c2)[C@H](OC(=O)Nc2ccccc2-c2ccccc2)[C@@H]1OC(=O)Nc1ccccc1-c1ccccc1	1.37 (inactive)	0.805	-2.53	-1.83 (inactive)	-0.164 (inactive)	0.217 (inactive)
CS(=O)(=O)CCOC(=O)C1=CC(c2ccc(CO)cc2)=CC(c2cccs2)N(Cc2cccc(OC(F)(F)F)c2)C=C1C(=O)OCCS(C)(=O)=O (centres undefined)	0.276 (inactive)	0.514	-2.5	-4.18 (inactive)	0.552 (inactive)	0.377 (inactive)

Source: PubChem BioAssay
